Here are results for eight compounds from PubChem BioAssay (NCI).

The structures appear in SMILES notation. This is part of a sample that, as a whole, favours compounds with a hit. Of some 83,000 tested, about 20% had one in any assay.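 Method: cells in 96-well plates; compound added at one concentration; 48 h incubation; percent growth measured; values under 10 scored active.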 A number with no mark means an inactive call. Calls of active or inactive are those of the source.

Common to all, as to assay: NCI-60 one-dose screen, 48 h (100 = growth as untreated, 0 = no growth, -100 = all killed)
The subject of one test is NCI-H226 lung. Conditions: 10 µM.
In another test the test system is NCI-H322M lung. The note with it: 10 µM.
The subject of a further test is HOP-62 NSCLC. The note with it: 10 µM.
In the next test the test system is NCI-H460 lung. Conditions: 10 µM.
The test system of the next test is A549/ATCC NSCLC. Conditions: 10 µM.
A further test deals with DU-145 prostate. The note with it: 10 µM.
Another test relates to SF-268 CNS. Conditions: 10 µM.
The next test relates to SF-295 CNS. The note with it: 10 µM.
Another test relates to SF-539 CNS. The note with it: 10 µM.
The test system of another test is M14 melanoma. Conditions: 10 µM.
The test system of another test is HCT-15 colon. The note with it: 10 µM.
For the next test, the system named is HT29 colon. The note with it: 10 µM.
The subject of another test is SNB-75 CNS. Conditions: 10 µM.
Another test relates to SNB-19 CNS. The note with it: 10 µM.
For the next test, the system named is U251 CNS. The note with it: 10 µM.
A further test relates to PC-3 prostate. Conditions: 10 µM.
In a further test the test system is SK-MEL-5 melanoma. The note with it: 10 µM.
The test system of a further test is UACC-62 melanoma. The note with it: 10 µM.
In a further test the test system is SK-MEL-28 melanoma. The note with it: 10 µM.
The test system of the next test is HL-60(TB) leukemia. The note with it: 10 µM unless noted.

Turning to `O=C(/C=C/c1ccccc1)c1nc2ccccc2n1Cc1ccc(F)cc1`, the growth in the test with NCI-H226 lung is -48.5% (active); in the test with NCI-H322M lung, 37%; in the test on HOP-62 NSCLC, -26% (active); with NCI-H460 lung, -28.9% (active); in the test on A549/ATCC NSCLC, 24.8%; in the test on DU-145 prostate it was 2.92% (active). The growth in the test on SF-268 CNS was 10.8%; with SF-295 CNS it was -11% (active); with SF-539 CNS, -89.1% (active); with M14 melanoma, -20.8% (active); in the test on HCT-15 colon it was -70.1% (active); with HT29 colon, -49.5% (active). The growth is 3.39% (active) in the test on SNB-75 CNS; -47.9% (active) in the test on SNB-19 CNS; -73.6% (active) in the test with U251 CNS; -33.5% (active) in the test with PC-3 prostate; 11% in the test with SK-MEL-5 melanoma; -39% (active) in the test on UACC-62 melanoma. Also, the growth was -26.4% (active) in the test on SK-MEL-28 melanoma and -25.3% (active) in the test with HL-60(TB) leukemia.
Turning to `O=C(/C=C/c1ccc(Cl)cc1Cl)c1nc2ccccc2n1Cc1ccc(Br)cc1`, the growth is 55.7% in the test with NCI-H226 lung; 84.4% in the test on NCI-H322M lung; 94.8% in the test with HOP-62 NSCLC; 78.1% in the test on NCI-H460 lung; 86.5% in the test with A549/ATCC NSCLC; 83.9% in the test with DU-145 prostate. Also, the growth with SF-268 CNS is 81%; with SF-295 CNS, 79.4%; in the test with SF-539 CNS, 84%; in the test with M14 melanoma, 78.4%; with HCT-15 colon, 46.6%; with HT29 colon it was 53.9%. The growth in the test with SNB-75 CNS is 50.4%; with SNB-19 CNS, 74.8%; with U251 CNS, 45%; in the test with PC-3 prostate it was 67.1%; in the test on SK-MEL-5 melanoma it was 85%; with UACC-62 melanoma, 60.7%. Further, the figures for the growth in the test with SK-MEL-28 melanoma and with HL-60(TB) leukemia were 89.5% and 60%, respectively.
For `COc1ccc2cc([C@H](C)C(=O)[Se]CCC#N)ccc2c1`, the growth in the test with NCI-H226 lung is -49.9% (active); in the test with NCI-H322M lung it was -21.6% (active); with HOP-62 NSCLC, -81.2% (active); in the test on NCI-H460 lung, -27.2% (active); with A549/ATCC NSCLC it was -64.9% (active); with DU-145 prostate, -76.4% (active). Besides, the growth in the test on SF-268 CNS is -45.8% (active); with SF-295 CNS it was -70.3% (active); in the test on SF-539 CNS it was -67.3% (active); with M14 melanoma, -63.9% (active); in the test with HCT-15 colon, -31.7% (active); in the test with HT29 colon it was -49.3% (active). The growth in the test with SNB-75 CNS was -46.8% (active); in the test on SNB-19 CNS it was -68.7% (active); with U251 CNS, -95.3% (active); in the test on PC-3 prostate, -10.1% (active); in the test with SK-MEL-5 melanoma, -70.4% (active); in the test with UACC-62 melanoma, -67.7% (active). Moreover, the growth in the test with SK-MEL-28 melanoma was -37.9% (active); in the test with HL-60(TB) leukemia, -42.5% (active).
For the compound `CC12CCC3(CCC(=O)NCCCNc4ccnc5cc(Cl)ccc45)[C@@](C)(OO[C@]3(C)O1)O2`, the growth in the test with NCI-H226 lung is 0.706% (active); in the test on NCI-H322M lung, 27.5%; in the test with HOP-62 NSCLC, -6.39% (active); with NCI-H460 lung, 7.06% (active); with A549/ATCC NSCLC it was 25.3%; in the test with DU-145 prostate, 38.2%. Also, the growth in the test on SF-268 CNS is 5.01% (active); in the test with SF-295 CNS, -1.94% (active); in the test with SF-539 CNS, -65.6% (active); in the test with M14 melanoma it was -2.43% (active); with HCT-15 colon, 6.51% (active); in the test on HT29 colon, 10.7%. Besides, the growth in the test with SNB-75 CNS was -4.41% (active); in the test with SNB-19 CNS it was 7.99% (active); with U251 CNS, -28.8% (active); in the test with PC-3 prostate, 28.3%; with SK-MEL-5 melanoma, 14.2%; in the test with UACC-62 melanoma, 11.1%. Besides, the values for the growth in the test with SK-MEL-28 melanoma and with HL-60(TB) leukemia were 33.4% and 14.9%, respectively.
For the compound `COC(=O)c1ccc(-n2cc(CCCN(CCNc3ccnc4cc(Cl)ccc34)C(=O)CCC(=O)O[C@@H]3O[C@@H]4OC5(C)CC[C@H]6[C@H](C)CC[C@@H]([C@H]3C)[C@@]46OO5)nn2)cc1`, the growth is 48.4% in the test on NCI-H226 lung; 71% in the test with NCI-H322M lung; 64.5% in the test on HOP-62 NSCLC; 52.1% with NCI-H460 lung; 44.4% in the test with A549/ATCC NSCLC; 59.8% in the test on DU-145 prostate. Besides, the growth with SF-268 CNS is 59.2%; with SF-295 CNS, 43.8%; in the test on SF-539 CNS, 39%; in the test on M14 melanoma it was 47.1%; with HCT-15 colon, -4.92% (active); in the test with HT29 colon, 5.91% (active). The growth was 67.3% in the test on SNB-75 CNS; 63.7% in the test with SNB-19 CNS; 53.3% with U251 CNS; 39.7% in the test with PC-3 prostate; -70.1% (active) in the test on SK-MEL-5 melanoma; 36.8% in the test on UACC-62 melanoma. In addition, the growth is 16.3% with SK-MEL-28 melanoma and -30.7% (active) with HL-60(TB) leukemia.
Turning to `O=C(NC([Se])=NC1CCCCC1)c1ccccc1`, the growth is 58.7% in the test with NCI-H226 lung; 4.78% (active) with NCI-H322M lung; 15.3% in the test with HOP-62 NSCLC; 11.6% in the test with NCI-H460 lung; 21.1% with A549/ATCC NSCLC; 46.2% in the test on DU-145 prostate. In addition, the growth was 96.2% in the test on SF-268 CNS; 8.53% (active) in the test on SF-295 CNS; 14.3% with SF-539 CNS; 69.8% with M14 melanoma; 44% with HCT-15 colon; 29.7% with HT29 colon. Moreover, the growth with SNB-75 CNS was 17.8%; in the test with SNB-19 CNS, 24.6%; in the test with U251 CNS, 49.2%; in the test on PC-3 prostate, 51.3%; in the test on SK-MEL-5 melanoma it was 18%; in the test on UACC-62 melanoma, 9.12% (active). Also, the values for the growth with SK-MEL-28 melanoma and in the test on HL-60(TB) leukemia were 33.3% and 16%, respectively.
As for `O=C(NCCCCC(c1ccc(F)cc1)c1ccc(F)cc1)Nc1ccc([N+](=O)[O-])c(C(F)(F)F)c1`, the growth is 0.603% (active) with NCI-H226 lung; 6.54% (active) in the test with NCI-H322M lung; -29% (active) in the test with HOP-62 NSCLC; 7.56% (active) with NCI-H460 lung; 6% (active) in the test on A549/ATCC NSCLC; 20.9% in the test with DU-145 prostate. Moreover, the growth is 18.5% in the test on SF-268 CNS; -4.61% (active) with SF-295 CNS; -28.2% (active) with SF-539 CNS; -23.1% (active) in the test with M14 melanoma; 0.604% (active) in the test with HCT-15 colon; -11% (active) in the test with HT29 colon. Besides, the growth was -9.8% (active) in the test with SNB-75 CNS; 17.1% in the test on SNB-19 CNS; 2.48% (active) with U251 CNS; -4.82% (active) in the test on PC-3 prostate; -100% (active) with SK-MEL-5 melanoma; -14.9% (active) in the test on UACC-62 melanoma. The growth in the test with SK-MEL-28 melanoma was 16.5%.
For `C#CC[Se]C(=O)c1ccc2n[se]nc2c1`, the growth in the test on NCI-H226 lung is 23%; in the test on NCI-H322M lung it was 12%; with HOP-62 NSCLC, 28.6%; in the test on NCI-H460 lung it was 63.9%; in the test on A549/ATCC NSCLC, 59.7%; in the test on DU-145 prostate, 71.8%. Also, the growth in the test on SF-268 CNS was 89.4%; with SF-295 CNS it was 25.4%; in the test with SF-539 CNS it was 40.3%; with M14 melanoma, 54.9%; in the test with HCT-15 colon, 25.8%; with HT29 colon it was 39.6%. Also, the growth in the test with SNB-75 CNS is 56.5%; with SNB-19 CNS, 79.9%; with U251 CNS it was 73.2%; in the test on PC-3 prostate, 39.6%; in the test with SK-MEL-5 melanoma it was 83.2%; with UACC-62 melanoma, 51.4%. Besides, the growth with SK-MEL-28 melanoma was 79.4%; in the test with HL-60(TB) leukemia, 1.82% (active).
